This passage reports activity change, negative = inhibition results from PubChem BioAssay AID1259415 (National Center for Advancing Translational Sciences (NCATS), 2018).

The whole screen tested about 410,000 compounds, of which about 18,000 (4.4%) were called active. Not shown: some 7% with an inconclusive outcome. The full list was thinned out, with actives kept by preference. Unmarked numbers belong to inactive results. No stated cut-off is given here; in the data, active means activity change below about -60%; inconclusive means no clear call, values can overlap the other calls; inactive means above about -39%.
On the % scale 0 is the no-effect control and ±100 the full control effect.

This experiment in a line: qHTS Assay for inhibitors of the human cytomegalovirus (HCMV). To be noted: HFF cells, HCMV-luciferase reporter, 72 h; at 57.5 µM; stronger effect = lower value. The gist of the method: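 Cell-based, HFFs, 1000 cells/well, 16 h 37C; cpds in DMSO + HCMV-luc, MOI 1 PFU/cell; 72 h 37C; OneGlo luminescence after 5 min RT; norm. to buffer vs Salinomycin 10uM.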
(In general: Quantitative high-throughput screening tests each substance at several concentrations.)
For `Cc1cccc2c1-c1sc(C(=O)Nc3ccc(F)cc3F)cc1CO2`, the activity change, negative = inhibition was -12.8%.
In the case of `c1ccc2c(C[n+]3csc4ccccc43)cccc2c1`, the activity change, negative = inhibition is 91.5%.
The value for `CCOc1cccc(/C=C/c2ccc3ccccc3n2)c1OC(C)=O` was -79.7% (active); that for `CCOc1ccc(NC(=O)Cn2cc(C(=O)c3ccc(C)cc3)c(=O)c3cc4c(cc32)OCCO4)cc1` was 11.7%.
The value for `Brc1ccc2c(c1)NC(c1cccnc1)=NC(c1ccccc1)=N2` was 21.9%; that for `CCN(C(=O)c1sc2cc(OC)ccc2c1Cl)c1ccccc1` was -99.2% (active).
With `Cn1cc(/C=C/c2nc3ccccc3c(=O)n2-c2ccccc2)c2ccccc21` the figure was 31.9%; with `COc1ccc(OCc2n[nH]c(=S)n2N)cc1`, 39.1%; with `CC(C)CCN(C(=O)c1csnn1)C(C(=O)NC1CCCC1)c1ccccc1` (configuration not stated), 19.1%.
As for `CCOc1ccc(NC(=O)CSc2nc3ccccc3c(=O)n2Cc2cccs2)cc1`, the activity change, negative = inhibition was -62.8% (active).
The value for `C#CCOc1ccccc1/C=C1/C(=O)ON=C1C` was 52.7%.
The value for `CN1c2ccccc2[C@@]2(CCN=C2N2CCOC2=O)[C@H]1c1cn(C)c2ccccc12` was 7.43%; that for `Cc1oc2ccc(O)c(CN3CCC(C)CC3)c2c1C(=O)Nc1ccccc1` was -68.4% (active).
As to `Cc1ccc(C2C=C(c3ccc(Cl)cc3)Nc3nc(NC(=O)CCC(=O)O)nn32)cc1` (configuration not stated), the activity change, negative = inhibition was -19.9%.
With `COc1ccccc1N(C)S(=O)(=O)c1ccc(C(=O)NC2CCCCCC2)cc1`, the activity change, negative = inhibition was -30.1%.
The value for `CCOc1ccc(NC(=O)C(=O)NCCc2csc3nc(-c4ccccc4F)nn23)cc1` was 18.8%; that for `O=C(CSc1nnnn1C1CCCC1)Nc1ccc2c(c1)OCCO2` was 15.2%.
The value for `Cc1cccc(NC(=O)Nc2cccc(Oc3c(F)c(F)c(F)c(F)c3F)c2)c1` was -76.5% (active); that for `O=C(CNS(=O)(=O)c1cccs1)N1CCN(c2ccccc2Cl)CC1` was 68.5%.
The value for `CN(C(=O)COc1ncnc2c1cnn2-c1ccccc1)C1CCCCC1` was -21.9%; that for `S=C(NN=Cc1ccccn1)Nc1ccccn1` was 279%; that for `CCOc1cc(C2c3c(-c4ccc(Br)cc4)n[nH]c3C(=O)N2c2ccc(Cl)cc2)ccc1O` (configuration not stated) was -106% (active).
As for `Cc1ccc(NC(=O)CN(C)C(=O)c2ccc(Cl)c(S(=O)(=O)NCc3ccco3)c2)cc1`, the activity change, negative = inhibition is -35%.
The value for `COc1ccccc1CNS(=O)(=O)c1ccc2c(c1)NC(=O)CS2` was -16.2%.
With `Nc1nonc1-n1nnc(C(=O)N/N=C/c2cc(Br)ccc2O)c1CSC1=NCCS1` the figure was -103% (active); with `CCn1c(/C=C/c2ccc([N+](=O)[O-])o2)nc2ccccc2c1=O`, -99.1% (active); with `Cc1nc(SCC(=O)NC2CCCCC2C)c(C#N)c(C)c1C` (configuration not stated), -103% (active).
Regarding `COc1cc2[nH]c(=S)n(Cc3ccc(C)o3)c(=O)c2cc1OC`, the activity change, negative = inhibition is -9.57%.
With `Cc1ccccc1C(=O)Nc1sc2c(c1C(=O)N1CCC(C)CC1)CCCC2` the figure was -11.9%; with `Cc1ccc(C)c(N2CCN(S(=O)(=O)c3c(C)[nH]c(C)c3C(=O)N3CCCC3)CC2)c1`, -31.6%.
Take `CC1=C(C)CC(C(=O)NC(C)CCc2ccccc2)C(C(=O)O)C1` (configuration not stated): the activity change, negative = inhibition was 16.1%.
With `O=C(NCCc1ccccc1)c1ccc2c(c1)N(Cc1ccc(F)cc1)C(=O)c1ccccc1S2(=O)=O` the figure was 10.3%; with `CCOc1cccc(=NC2CCCCC2)c2c(C)[nH]c(C)c12`, -110% (active).
As to `COc1cccc(-n2c(=O)c3c(C)c(C(=O)N(C)C)sc3n(Cc3cccc(C)c3)c2=O)c1`, the activity change, negative = inhibition was -2.38%.
With `Cc1ccc(OCC(=O)Nc2ccc(OCc3cc(=O)n4c(C)csc4n3)cc2)cc1C` the figure was 18.3%.
As for `Cc1ccc(Cl)cc1NC(=O)CSc1nc2ccccc2nc1Cc1ccccc1`, the activity change, negative = inhibition is 36.7%.
The value for `COc1ccc(NC(=O)CCCc2nnc3n(CCC(C)C)c(=O)c4sccc4n23)c(OC)c1` was 12.6%; that for `Cc1ccc(C(O)c2nnc(Nc3cccc(Oc4ccccc4)c3)s2)cc1` (configuration not stated) was -5.85%; that for `O=C(NC1CCC(O)CC1)c1ccc(S(=O)(=O)NCc2ccco2)cc1` (configuration not stated) was -14.7%.
With `C[C@@H](NC(=O)OC(C)(C)C)c1nnc(S(=O)(=O)Cc2ccccc2)o1` the figure was -105% (active); with `Cn1ccc2cc(S(=O)(=O)N3CCCC(C(=O)NCc4ccccc4F)C3)ccc21` (configuration not stated), -1.65%; with `CCc1ccccc1NC(=O)c1ccc(F)c(S(=O)(=O)NC2CCCCCC2)c1`, 27%.
The value for `CC1(C(=O)Nc2cccnc2)Cc2c(-c3ccccc3)ccnc2O1` (configuration not stated) was -18.2%.
Regarding `Cc1c(Cl)c([N+](=O)[O-])nn1CC(=O)NCC1CCCO1` (configuration not stated), the activity change, negative = inhibition is 35.2%.
The value for `COc1ccc(NC(=O)CCCN2C(=O)CCn3nc(-c4cn(C)c5ccccc45)cc32)cc1OC` was -28.9%; that for `O=c1cc(COc2cccc(C(F)(F)F)c2)nc2sc3c(n12)CCCC3` was -0.855%; that for `COc1ccc(C)cc1NC(=O)CSc1nnc2ccc(-c3ccccn3)nn12` was -16.1%.
With `CCCCCc1c(-c2ccc(OC)c(OC)c2)ncn1CCc1ccccc1OC` the figure was -102% (active); with `CCOC(=O)c1ccc(COC(=O)c2cc(=O)[nH]c3ccccc23)o1`, -5.78%.
For the molecule `CC(C)c1nc(CNC(=O)CC2C(=O)NCCN2Cc2cccc(F)c2F)cs1` (configuration not stated), the activity change, negative = inhibition is 12.4%.
The value for `Cc1ccc(-c2nn(C(C)(C)C)c3ncnc(N)c23)cc1` was -69.5% (active); that for `CCc1cc2c(NC(Cc3ccccc3)C(=O)O)ncnc2s1` (configuration not stated) was 32.8%.
With `COc1ccc(C(F)(F)F)cc1N/C=C\c1nnnn1-c1ccc(C)cc1` the figure was 34.7%.
With `Cc1nc(=O)c(-c2ccccc2)c(C)n1-c1ccc(Br)cc1` the figure was -37%; with `O=C(NCCCNC(=O)NC1CCCCC1)NC1CCCCC1`, -14.1%; with `Cc1ccc(Cn2c(C)c3cnn(CC(=O)NCc4ccccc4)c(=O)c3c2C)cc1`, -4.95%.
As for `CCOc1ccc(CCNC(=O)CN(c2ccc(C)cc2)S(=O)(=O)N(C)C)cc1OCC`, the activity change, negative = inhibition was -14.8%.
On to `O=Nc1c(O)cc(O)c2ccccc12`, for which the activity change, negative = inhibition was 13.3%.
With `CSc1ccc(C2c3c(oc4ccccc4c3=O)C(=O)N2CCCN2CCOCC2)cc1` (configuration not stated), the activity change, negative = inhibition was 7.95%.
As to `O=C(Nc1cc(Cl)cc(Cl)c1)c1ccc2c(c1)N(Cc1cccc(Cl)c1)C(=O)c1ccccc1S2=O` (configuration not stated), the activity change, negative = inhibition was 16.5%.
`COc1ccccc1/C=N\Nc1cc(C)nc(-n2nc(C)cc2C)n1`: the activity change, negative = inhibition is -94.4% (active).
The value for `O=C(CSc1nccn1Cc1ccc(Cl)cc1)NCc1ccccc1` was -18.2%.
The value for `O=C(NCc1ccc(F)cc1)c1ccc(Cn2c(SCc3ccc(F)cc3)nc3cccnc32)cc1` was 16%; that for `CCOc1ccc(CCN2C(=O)C(=O)N([C@@H](Cc3ccc(O)cc3)CN3CCC[C@H]3CN3C(=O)C(=O)NC[C@@H]3CC(C)C)C[C@@H]2Cc2ccccc2)cc1` was -26.1%.
With `COc1ccc(CCNCc2c(C(=O)O)c(C)n(Cc3cccc(C)c3)c2C)cc1OC` the figure was -1.54%; with `CC(=O)Nc1cccc(-c2ccnc3c2CC(C)(C(=O)NCc2ccccc2)O3)c1` (configuration not stated), -79.4% (active); with `Cc1cc(C)cc(NC(=O)CCN2C(=O)c3ccccc3C2=O)c1`, -12.5%.
Take `CCN(CC)S(=O)(=O)c1ccc(C)c(NC(=O)COc2ccc(Br)cc2Cl)c1`: the activity change, negative = inhibition was 24.1%.
With `CC(C)(C)c1ccc(OC(=O)N2CCCCC2)cc1` the figure was 29.6%; with `Cc1nn(-c2ccccc2)c(-n2cccc2)c1C(=O)O`, -33.7%.
As to `Cc1ccccc1OCc1nc2c3cnn(-c4ccccc4F)c3ncn2n1`, the activity change, negative = inhibition is 2.88%.
For `COC(=O)c1ccc2nc(-c3ccc(OC)c(OC)c3)c(Cc3ccccc3)n2c1`, the activity change, negative = inhibition is 33.9%.
In the case of `CCOc1cc(C(C(=O)NCC2CCCO2)N(C(=O)Cn2nnc3ccccc32)c2cccc(OC)c2)ccc1O` (configuration not stated), the activity change, negative = inhibition was -8.64%.
The value for `CC(C)(C)c1ccc(S(=O)(=O)Nc2ccc(O)c(Sc3nc4ccccc4s3)c2)cc1` was -13.2%; that for `COc1cc(C(CC(=O)NCCC(C)C)N2Cc3ccccc3C2=O)cc(OC)c1OC` (configuration not stated) was 22.7%; that for `Cc1ccccc1-n1c(C)cc(/C=N/NC(=O)c2ccc(CN3CCOCC3)cc2)c1C` was -25.2%.
With `CN(C)CC1Oc2ccccc2OC1(O)c1ccccc1` (configuration not stated) the figure was -104% (active); with `Cn1c(SCC(=O)N2CCCc3ccccc32)ncc(C(=O)Nc2ccc(F)cc2)c1=O`, -28.8%; with `Cc1ccc(NC(=O)Cc2ccc(NC(=O)N3CCCCc4ccccc43)cc2)cc1`, 2.61%.
With `CCC(C)NC(=O)c1nn(C)c(=O)c2ccccc12` (configuration not stated) the figure was 29.9%.
In the case of `Cc1ccc(Cc2cnc(NC(=O)/C(C#N)=C/c3ccc(-c4cccc([N+](=O)[O-])c4)o3)s2)cc1`, the activity change, negative = inhibition was -61.6% (active).
Turning to `CSc1oc(-c2cccs2)nc1S(=O)(=O)c1ccc(Br)cc1`, the activity change, negative = inhibition is 29.5%.
With `CC(C)C(C(=O)NC(C)(C)CC(C)(C)C)N1C(=O)C(=O)c2ccccc21` (configuration not stated) the figure was 229%; with `CCCNC(=O)c1ccc(Cn2c(SCC(N)=O)nc3ccccc3c2=O)cc1`, 4.58%.
Take `Cc1cc(Cl)c(S(=O)(=O)NCCC(=O)O)cc1OCC(N)=O`: the activity change, negative = inhibition was 8.87%.
The value for `CCOC(=O)C1=C(c2ccccc2)N=C2SCC(=O)N2C1c1ccc(O)c(OC)c1` (configuration not stated) was 9.04%; that for `Clc1ccc(-n2nnnc2-c2cnc(-c3ccccn3)nc2-c2cccs2)cc1` was -103% (active); that for `CCOC(=O)c1cccc(NC(=O)c2cc(CN3CCCC3)on2)c1` was 88.3%.
Regarding `Cc1ccc(CCNC(=O)c2ccc(CNS(=O)(=O)c3ccc(C)cc3)cc2)cc1`, the activity change, negative = inhibition was -11.4%.
As for `CC(C)NC(=O)COCc1cc(-c2ccc3c(c2)OCO3)on1`, the activity change, negative = inhibition is -102% (active).
The value for `CC1CN(CCCOc2ccccc2-c2ccccc2)CC(C)O1` (configuration not stated) was 58.1%; that for `Cc1nc(N2CCOCC2)sc1C(=O)NN` was 0%.
